Assay [1] in a line: antimalarial activity against Dd2 strain (AID 2302;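 active = growth inhibition above 50% at the single 2 µM test dose, taken to imply half-maximal potency below 2 µM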;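 also: 0% = DMSO untreated growth and 100% = chloroquine plus artemisinin killed control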). The following applies: P. falciparum Dd2 in RBCs, LDH growth readout, 72 h; at 2 µM; active compounds read high.
The nature of assay [2]: HepG2 cytotoxicity, primary screen, cytotoxicity control for P. falciparum antimalarial project, cell-based, ATP luminescence (AID 2303;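 active = inhibition above 50%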;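 also: 0% = DMSO wells and 100% = digitonin-killed cells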). To be noted: HepG2 viability, 24-48 h, at 10 µM, active compounds read high.
Assay [3] concerns the target L-lactate dehydrogenase (Plasmodium falciparum (isolate CDC / Honduras)) (UniProt Q27743). In words: PfLDH activity inhibition – cell lysate, 3D7 strain, counter-screen for P. falciparum growth inhibition project (AID 2304).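 Also: 0% = vehicle and 100% = reference inhibitor.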 To be noted: P. falciparum 3D7 crude extract, LDH APAD/NBT absorbance; at 2 µM; active compounds read high. For orientation: The purpose of a counterscreen is to sort out artefacts and off-target activity.

Assay [4] in a line: inhibition of 3D7 malaria parasite growth – strain 3D7 (AID 2306).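 Also: 0% = DMSO wells and 100% = chloroquine plus artemisinin control wells.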 To be noted: P. falciparum 3D7 erythrocytic growth, LDH absorbance, 72 h; at 2 µM; active compounds read high.
Assay [5] concerns the target Calcium-dependent protein kinase 1 (Plasmodium falciparum (isolate 3D7)) (UniProt P62344). The assay is described as follows: PfCDPK1 kinase inhibitors, biochemical, TCAMS library (AID 1159585; cut-off not given, nearly all actives have IC50 up to about 0.98 µM;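 also: inhibitors leave more ATP so luminescence rises with inhibition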). To be noted: recombinant PfCDPK1, Kinase-Glo ATP depletion luminescence. In general terms: Kinase-Glo measures the ATP left after a reaction by luminescence.
The target in assay [6] is Plasmodium falciparum protein kinase 6 (PK6, PF3D7_1337100) (UniProt Q8IDW1). The assay is described as follows: PfPK6 kinase inhibitors, biochemical, TCAMS library (AID 1159586). To be noted: recombinant PfPK6, Kinase-Glo ATP depletion luminescence.
Chain of Plasmodium falciparum protein kinase 6 (PK6, PF3D7_1337100) (Q8IDW1 1-305): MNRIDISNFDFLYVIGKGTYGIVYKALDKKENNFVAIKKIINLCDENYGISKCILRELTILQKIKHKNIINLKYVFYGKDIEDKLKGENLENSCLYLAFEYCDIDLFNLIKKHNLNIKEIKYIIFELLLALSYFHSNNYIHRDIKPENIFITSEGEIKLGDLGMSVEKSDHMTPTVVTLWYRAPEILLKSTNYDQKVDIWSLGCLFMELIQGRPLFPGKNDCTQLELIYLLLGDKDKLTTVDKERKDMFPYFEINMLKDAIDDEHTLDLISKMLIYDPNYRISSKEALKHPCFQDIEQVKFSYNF
The target of assay [7] is Protein kinase 7 (PK7), Plasmodium falciparum 3D7 (PF3D7_0213400) (UniProt Q7YTF7). In words: inhibition of Plasmodium PK7 catalytic activity – biochemical, TCAMS antimalarial set, Kinase-Glo luminescence (AID 1159587). To be noted: recombinant PfPK7, Kinase-Glo ATP depletion luminescence.
Chain of Protein kinase 7 (PK7), Plasmodium falciparum 3D7 (PF3D7_0213400) (Q7YTF7 1-343): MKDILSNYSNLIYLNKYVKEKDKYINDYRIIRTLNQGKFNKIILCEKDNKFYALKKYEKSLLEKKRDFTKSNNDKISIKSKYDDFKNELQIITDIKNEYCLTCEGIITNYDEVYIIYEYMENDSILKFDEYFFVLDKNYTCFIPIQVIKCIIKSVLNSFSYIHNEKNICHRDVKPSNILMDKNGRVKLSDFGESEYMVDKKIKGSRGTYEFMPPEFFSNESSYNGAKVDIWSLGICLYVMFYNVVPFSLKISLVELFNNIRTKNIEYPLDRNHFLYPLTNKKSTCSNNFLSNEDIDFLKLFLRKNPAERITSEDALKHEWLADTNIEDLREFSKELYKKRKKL
Assay [8] has as its target Calcium-dependent protein kinase 4 (Plasmodium falciparum (isolate 3D7)) (UniProt Q8IBS5). The assay is described as follows: PfCDPK4 kinase inhibitors, biochemical, TCAMS library (AID 1159588; cut-off not given, nearly all actives have IC50 up to about 0.91 µM). The following applies: recombinant PfCDPK4, Kinase-Glo ATP depletion luminescence.

Unmarked numbers belong to inactive results. For some of these results: Measured potencies and affinities stand elsewhere. Active and inactive are the calls of the source. Unless noted, no rule for the calls is given here.

Chain of L-lactate dehydrogenase (Plasmodium falciparum (isolate CDC / Honduras)) (Q27743 whole entry, looked up): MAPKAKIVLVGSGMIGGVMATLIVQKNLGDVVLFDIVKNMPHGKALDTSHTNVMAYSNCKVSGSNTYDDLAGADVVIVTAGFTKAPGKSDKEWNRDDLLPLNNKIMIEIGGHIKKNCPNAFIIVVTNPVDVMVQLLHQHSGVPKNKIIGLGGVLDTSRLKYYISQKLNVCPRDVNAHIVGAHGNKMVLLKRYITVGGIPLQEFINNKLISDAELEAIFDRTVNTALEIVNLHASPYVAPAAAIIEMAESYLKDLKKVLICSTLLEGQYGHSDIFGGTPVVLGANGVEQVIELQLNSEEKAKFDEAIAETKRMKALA
Chain of Calcium-dependent protein kinase 1 (Plasmodium falciparum (isolate 3D7)) (P62344 whole entry, looked up): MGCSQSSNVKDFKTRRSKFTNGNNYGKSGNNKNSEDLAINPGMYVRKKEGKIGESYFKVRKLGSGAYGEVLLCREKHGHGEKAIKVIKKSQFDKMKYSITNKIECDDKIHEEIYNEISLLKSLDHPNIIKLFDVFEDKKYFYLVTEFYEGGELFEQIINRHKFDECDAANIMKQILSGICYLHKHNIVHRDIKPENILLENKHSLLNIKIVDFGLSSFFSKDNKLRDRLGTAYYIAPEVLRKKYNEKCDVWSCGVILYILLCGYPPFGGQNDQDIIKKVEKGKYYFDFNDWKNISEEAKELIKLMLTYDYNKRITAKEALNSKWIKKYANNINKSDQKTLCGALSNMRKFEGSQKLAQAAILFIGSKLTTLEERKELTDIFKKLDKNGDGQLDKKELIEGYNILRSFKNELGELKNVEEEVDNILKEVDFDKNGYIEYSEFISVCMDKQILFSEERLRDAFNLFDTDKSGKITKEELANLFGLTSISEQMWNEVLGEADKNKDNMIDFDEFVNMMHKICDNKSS
Chain of Calcium-dependent protein kinase 4 (Plasmodium falciparum (isolate 3D7)) (Q8IBS5 whole entry, looked up): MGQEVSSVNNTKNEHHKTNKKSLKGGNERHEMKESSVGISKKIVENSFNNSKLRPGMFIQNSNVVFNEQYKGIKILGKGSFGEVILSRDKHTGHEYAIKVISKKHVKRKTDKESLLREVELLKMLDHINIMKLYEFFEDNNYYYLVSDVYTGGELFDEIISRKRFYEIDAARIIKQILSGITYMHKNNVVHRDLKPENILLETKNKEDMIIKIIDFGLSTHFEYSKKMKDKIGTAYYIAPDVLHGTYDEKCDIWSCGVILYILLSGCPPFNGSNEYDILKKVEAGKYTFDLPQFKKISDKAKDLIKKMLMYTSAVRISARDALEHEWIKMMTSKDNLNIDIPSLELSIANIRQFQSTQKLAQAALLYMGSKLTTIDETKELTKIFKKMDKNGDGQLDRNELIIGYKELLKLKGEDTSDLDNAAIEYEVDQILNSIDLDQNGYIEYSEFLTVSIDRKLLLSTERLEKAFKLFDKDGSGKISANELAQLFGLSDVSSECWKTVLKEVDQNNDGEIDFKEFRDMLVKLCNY

As usually defined, the inhibition is the relative decrease from the control value, in per cent. With `CC[C@@]1(O)C(=O)OCc2c1cc1n(c2=O)Cc2c-1nc1cc3c(cc1c2CN1CCN(C)CC1)OCCO3`, the growth inhibition was 97% (active) in assay [1] and 98% (active) in assay [4]. Besides, the inhibition is 79% (active) in assay [2] and 1% in assay [3]. For the same compound, the result in assay [5], in assay [6], in assay [7] and in assay [8] was inactive.

In the case of `O=C(NC1CCN(c2ccnc3ccccc23)C1)c1cccc(C(F)(F)F)c1` (stereo not given), the growth inhibition in assay [1] is 86% (active); in assay [4] it was 94% (active). Besides, the inhibition in assay [2] is 28%; in assay [3], 6%. The result in assay [5], in assay [6], in assay [7] and in assay [8] was inactive.

As to `COc1cc(C=CC(=O)N2CCC(CCN3CCC(c4c[nH]c5ccccc45)CC3)CC2)cc(OC)c1`, the growth inhibition was 23% in assay [1] and 92% (active) in assay [4]. In addition, the values for the inhibition in assay [2] and in assay [3] were 39% and -5%, respectively. Also, the result in assay [5], in assay [6], in assay [7] and in assay [8] was inactive.

Regarding `c1ccc(CNCc2ccc(-c3cccc(-c4nc5ccccc5[nH]4)c3)cc2)cc1`, the growth inhibition is 78% (active) in assay [1] and 101% (active) in assay [4]. Also, the figures for the inhibition in assay [2] and in assay [3] were 55% (active) and -2%, respectively. For the same compound, the result in assay [5], in assay [6], in assay [7] and in assay [8] was inactive.

For the compound `CCOC(=O)c1ccc(NC(=O)NC2CCN(CCCCCNC(=O)/C=C/c3ccc(Cl)c(Cl)c3)C2)cc1` (stereo not given), the growth inhibition in assay [1] is 0%; in assay [4], 98% (active). The results for the inhibition in assay [2] and in assay [3] were 23% and -3%, respectively. Also, the outcome in assay [5], in assay [6], in assay [7] and in assay [8] was inactive.

For the compound `CN1CCC(Oc2ccc(NC(=O)c3ccc4c(=O)n(Cc5ccccc5)cnc4c3)cc2Cl)CC1`, the growth inhibition was 20% in assay [1] and 95% (active) in assay [4]. The inhibition in assay [2] is 23%; in assay [3], 0%. The result in assay [5], in assay [6], in assay [7] and in assay [8] was inactive.

As for `O=C(NCCCCN1CCC(c2ccc(C(F)(F)F)cc2C(F)(F)F)CC1)c1ccc(NC(=O)c2ccc(Cl)cc2)cc1`, the growth inhibition was 59% (active) in assay [1] and 99% (active) in assay [4]. For the same compound, the figures for the inhibition in assay [2] and in assay [3] were 4% and 7%, respectively. The outcome in assay [5], in assay [6], in assay [7] and in assay [8] was inactive.

With `Nc1nc2c(ncn2OC[C@H](CO)OCP(=O)(O)O)c(=O)[nH]1`, the growth inhibition in assay [1] is 61% (active); in assay [4] it was 94% (active). Also, the inhibition was 5% in assay [2] and -4% in assay [3]. For the same compound, the outcome in assay [5], in assay [6], in assay [7] and in assay [8] was inactive.

In the case of `Cc1cc(N2CC=CCC2)nc(/N=C(\N)Nc2ccc(Cl)cc2)n1`, the growth inhibition in assay [1] was 78% (active); in assay [4] it was 100% (active). The inhibition is -2% in assay [2] and -8% in assay [3]. Also, the outcome in assay [5], in assay [6], in assay [7] and in assay [8] was inactive.

With `Nc1cccc(CNCc2cccc(-c3ccc(-c4nc5ccccc5[nH]4)cc3)c2)c1`, the figures for the growth inhibition in assay [1] and in assay [4] were 92% (active) and 101% (active), respectively. The inhibition in assay [2] was -1%; in assay [3] it was -2%. Further, the outcome in assay [5], in assay [6], in assay [7] and in assay [8] was inactive.

Regarding `CC1CCC2(CC1)N=C(N)N=C(N)N2OCc1cc2ccccc2c2ccccc12` (stereo not given), the growth inhibition is 41% in assay [1] and 97% (active) in assay [4]. For the same compound, the results for the inhibition in assay [2] and in assay [3] were 27% and -2%, respectively. Besides, the result in assay [5], in assay [6], in assay [7] and in assay [8] was inactive.

Regarding `Cc1cc2nc(-c3ccc(/C=C/C(=O)NCCCc4ccccc4)cc3)[nH]c2cc1C`, the growth inhibition was 13% in assay [1] and 96% (active) in assay [4]. Also, the results for the inhibition in assay [2] and in assay [3] were 15% and -4%, respectively. In addition, the result in assay [5], in assay [6], in assay [7] and in assay [8] was inactive.

For `O=C(CCc1cccnc1)Nc1ccc(-c2cccc(-c3nc4ccc(F)cc4[nH]3)c2)cc1`, the figures for the growth inhibition in assay [1] and in assay [4] were 9% and 86% (active), respectively. Moreover, the inhibition in assay [2] is 67% (active); in assay [3] it was 2%. Also, the outcome in assay [5], in assay [6], in assay [7] and in assay [8] was inactive.

For the compound `CCn1ccc2c(N3CCCCS3(=O)=O)cc(C(=O)N[C@@H](Cc3ccccc3)[C@H](O)CNC3CCCCC3)cc21`, the growth inhibition in assay [1] and in assay [4] was 98% (active) in each case. Besides, the inhibition in assay [2] and in assay [3] was 1% throughout. Moreover, the outcome in assay [5], in assay [6], in assay [7] and in assay [8] was inactive.

Turning to `O=C(/C=C/c1ccc(Cl)c(Cl)c1)NCCCCCN1CCC(NC(=O)Nc2cc(Cl)cc(Cl)c2)CC1`, the growth inhibition is 5% in assay [1] and 94% (active) in assay [4]. In addition, the values for the inhibition in assay [2] and in assay [3] were 98% (active) and -8%, respectively. The outcome in assay [5], in assay [6], in assay [7] and in assay [8] was inactive.

As for `CCNc1cc(C(=O)N[C@@H](Cc2ccccc2)[C@H](O)CN[C@H](C)c2ccccc2)cc(N2CCCC2=O)c1`, the growth inhibition was 99% (active) in assay [1] and 97% (active) in assay [4]. Besides, the inhibition in assay [2] is -1%; in assay [3], 6%. Besides, the result in assay [5], in assay [6], in assay [7] and in assay [8] was inactive.

Consider `CCCCCC(C)C(C)c1cc(O)c2c(c1)OC(C)(C)CC2(O)c1ccccn1` (stereo not given), for which the growth inhibition in assay [1] was 3%; in assay [4] it was 98% (active). The values for the inhibition in assay [2] and in assay [3] were -2% and -5%, respectively. In addition, the outcome in assay [5], in assay [6], in assay [7] and in assay [8] was inactive.

As to `CCCNCc1ccc(-c2ccc(CN(CCOC)C(=O)/C=C/c3ccccc3C)cc2)nc1`, the growth inhibition in assay [1] is 39%; in assay [4], 95% (active). In addition, the inhibition in assay [2] was 13%; in assay [3], 2%. Further, the result in assay [5], in assay [6], in assay [7] and in assay [8] was inactive.

With `COc1ccc2[nH]cc(C3CCN(CCC4CCN(C(=O)/C=C/c5ccc(Cl)c(Cl)c5)CC4)CC3)c2c1`, the growth inhibition in assay [1] is 56% (active); in assay [4], 101% (active). The inhibition was 52% (active) in assay [2] and 3% in assay [3]. The outcome in assay [5], in assay [6], in assay [7] and in assay [8] was inactive.

Regarding `Cc1ccccc1C1CCN(C2CCC(NC(=O)c3cc(-c4ccccc4)oc3C)CC2)CC1` (stereo not given), the growth inhibition in assay [1] is 32%; in assay [4] it was 100% (active). For the same compound, the inhibition was 46% in assay [2] and 0% in assay [3]. Also, the result in assay [5], in assay [6], in assay [7] and in assay [8] was inactive.

The values are drawn from PubChem BioAssay.
